A short description of assay [1]: A549 cell viability effects, profiling panel, calcein-AM fluorescence, 48 h, basal (AID 1162). To be noted: higher = more signal.
Assay [2] in a line: adipocyte viability effects, profiling panel, cell-based, 3T3-L1 adipocytes, calcein-AM fluorescence, 48 h, basal (AID 1163). To be noted: 3T3-L1 adipocytes viability, higher = more signal.
Assay [3] can be described thus: HepG2 cell viability effects, profiling panel, calcein-AM fluorescence, 48 h, basal (AID 1164). To be noted: higher = more signal.
The nature of assay [4]: MM1S cell viability effects, profiling panel, calcein-AM fluorescence, 48 h, basal (AID 1165).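 Also: viability of MM1S multiple myeloma cells under basal unstimulated conditions.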 To be noted: higher = more signal.
The nature of assay [5]: basal RPMI8226 viability, no added stimulus, profiling panel, cell-based, calcein-AM fluorescence, 48 h, PK04 Diversity Set (AID 1166).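 Also: cells grown under basal conditions without added stimulus.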 The note with it: RPMI8226 myeloma viability, higher = more signal.
Assay [6] in a line: basal HepG2 mitochondrial membrane potential changes, profiling panel, cell-based, JC-1 fluorescence, 24 h, 100 nL compound (AID 1167). The note with it: higher = more signal.
Assay [7] is described as follows: basal 3T3-L1 adipocyte mitochondrial potential changes, profiling panel, cell-based, JC-1 fluorescence, 3T3-L1 adipocytes, 24 h, 100 nL compound (AID 1168). To be noted: JC-1 mitochondrial fluorescence, higher = more signal, called active from +8 up or from −8 down.
A short description of assay [8]: basal RPMI8226 mitochondrial membrane potential changes, profiling panel, cell-based, JC-1 fluorescence, 24 h, 100 nL compound (AID 1169). To be noted: RPMI8226 myeloma, JC-1 mitochondrial potential fluorescence, higher = more signal.
A short description of assay [9]: basal MM1S mitochondrial membrane potential changes, profiling panel, cell-based, JC-1 fluorescence, 24 h, 100 nL compound (AID 1170). To be noted: higher = more signal.
A short description of assay [10]: A549 lung cancer cell viability effects, profiling panel, resazurin fluorescence, 24 h, PK04 Diversity Set (AID 1171). The note with it: higher = more signal, called active from +8 up or from −8 down. On the technique in general: Alamar Blue is a resazurin reagent that responds to reducing activity.

Each structure is given as a SMILES string. Calls of active or inactive are those of the source.

This passage reports z-score results from PubChem BioAssay.
Also: test concentration not given here.

As for `CCCC[C@H]1C[C@@H]1[C@@H]1N(P(=O)(c2ccccc2)c2ccccc2)C[C@@](O)(c2ccccc2)CC12CC2`, the z-score was -3.9 in assay [1]; -0.228 in assay [2]; -5.35 in assay [3]; -3.29 in assay [4]; -4.7 in [5]; -2.84 in assay [6]. In addition, the z-score was -0.556 (inactive) in assay [7], -0.917 in assay [8], -2.78 in assay [9] and 4.58 (inactive) in assay [10].

As to `CO[C@H]1O[C@H](CO)[C@@H](OC(=O)Nc2ccccc2-c2ccccc2)[C@H](OC(=O)Nc2ccccc2-c2ccccc2)[C@@H]1OC(=O)Nc1ccccc1-c1ccccc1`, the z-score was -0.378 in assay [1]; 0.159 in assay [2]; -0.0639 in [3]; -0.857 in [4]; -1.24 in assay [5]; 0.0618 in [6]. For the same compound, the z-score is 1.6 (inactive) in assay [7], -0.194 in assay [8], 1.33 in [9] and -0.387 (inactive) in assay [10].

As for `CCCCCCc1nc(-c2ccc(-c3ccc(Cl)c(Cl)c3)o2)cc2c1[Si](C(C)C)(C(C)C)O[C@H]2c1ccccc1`, the z-score in assay [1] is -0.793; in [2], -0.0866; in [3], -1.08; in [4], -0.373; in assay [5] it was 0.568; in assay [6], 0.474. The z-score is -0.0412 (inactive) in assay [7], 0.278 in assay [8], -0.284 in [9] and 1.19 (inactive) in [10].

Turning to `CCC(CC)C(O)C1C=CC2C(=O)N(c3ccccc3)C(=O)C2N1Nc1ccccc1` (stereo not given), the z-score in assay [1] is 0.857; in assay [2] it was -1.31; in assay [3], 1.72; in [4], -0.127; in assay [5] it was -0.092; in assay [6], -1.48. For the same compound, the z-score was -2.32 (inactive) in assay [7], 0.0116 in [8], -0.403 in assay [9] and 0.328 (inactive) in [10].

For the compound `CC1CC/C=C\[C@H]2OC34C=CCN(Cc5ccccc5)C(=O)[C@H]3N(C(C)CO)C(=O)[C@@H]4C2C(=O)O1` (stereo not given in full), the z-score in assay [1] was 0.278; in [2], -0.979; in assay [3], 0.679; in assay [4] it was 0.998; in assay [5], -0.182; in assay [6] it was 0.554. Also, the z-score in assay [7] is 0.219 (inactive); in [8], 1.11; in assay [9], 0.741; in [10], 0.418 (inactive).

As for `O=C(CS)NCCCCCNC(=O)[C@H]1C[C@H]2C(=O)NCC(=O)N2[C@H]1c1cccc(OCCO)c1`, the z-score in [1] is 0.54; in [2], 0.0451; in assay [3], -0.203; in [4], 0.304; in [5], 0.111; in [6] it was -0.342. The z-score in assay [7] was -0.0834 (inactive); in assay [8], 0.127; in assay [9], 0.112; in assay [10], 0.768 (inactive).

`CN(C)CCCCNC(=O)[C@@H]1C[C@@H]2C(=O)N[C@@H](CCCCN)C(=O)N2[C@@H]1c1ccc(O)cc1`: the z-score is 0.48 in assay [1]; -1.51 in assay [2]; 0.377 in [3]; -0.388 in assay [4]; 0.473 in assay [5]; -1.58 in assay [6]. Also, the z-score in assay [7] was 0.627 (inactive); in assay [8], -0.836; in assay [9], -1.29; in assay [10] it was 0.0719 (inactive).

On to `CCCNC(=O)[C@@H]1c2ccccc2C(=O)N(Cc2ccccc2OC)[C@H]1c1ccc(CO)cc1`, for which the z-score was 2.28 in [1]; -0.272 in assay [2]; 1.52 in assay [3]; 0.513 in assay [4]; 0.349 in assay [5]; 1.67 in assay [6]. The z-score in [7] is 0.776 (inactive); in [8], 0.182; in assay [9] it was -0.565; in [10], -0.0906 (inactive).

`O=C(O)[C@@]1(CCS(=O)(=O)c2ccccc2)N=C(c2ccc(OCCCO)cc2)O[C@H]1c1ccccc1`: the z-score in [1] was -0.932; in assay [2], 0.784; in assay [3], -0.258; in assay [4], -0.839; in assay [5], -1.04; in assay [6], 0.591. Also, the z-score in assay [7] is -0.249 (inactive); in assay [8], -0.178; in assay [9], -0.51; in assay [10] it was 0.761 (inactive).

As for `C=CC[C@@]1(C(=O)N2CCCCC2)N=C(c2ccc(OCCCO)cc2)O[C@@H]1c1ccccc1CN=[N+]=[N-]`, the z-score in assay [1] was -0.933; in assay [2], 0.952; in assay [3], 0.192; in assay [4], -1.09; in assay [5] it was -3.66; in assay [6] it was 1.47. In addition, the z-score in assay [7] is -0.307 (inactive); in assay [8] it was -1.01; in [9], -0.18; in assay [10], -1.5 (inactive).

Take `COCC(=C=CC[C@H](O)c1cccc(OCCO)c1)CCO`: the z-score was -0.243 in [1]; -0.214 in assay [2]; -0.909 in assay [3]; 0.269 in assay [4]; 0.256 in assay [5]; -0.206 in assay [6]. For the same compound, the z-score in assay [7] was 0.244 (inactive); in [8] it was -0.574; in [9] it was -0.451; in [10], 0.614 (inactive).

For `Cc1ccc(/C=C/C=O)cc1`, the z-score in assay [1] is 0.572; in [2] it was -0.106; in assay [3], 0.935; in [4] it was 0.858; in assay [5], 0.532; in assay [6] it was 1.34. The z-score in assay [7] is -0.111 (inactive); in assay [8], -0.758; in assay [9], 0.427; in assay [10] it was -0.64 (inactive).

As for `C=CCNC(=O)[C@H]1[C@@H]2C(=O)O[C@@H](c3ccccc3)[C@@H](c3ccccc3)N2[C@@H](c2ccc(O)cc2)[C@]12C(=O)Nc1ccc(C#CCCO)cc12`, the z-score in [1] is 0.838; in assay [2], -0.655; in assay [3], 0.122; in [4], 0.994; in assay [5] it was 0.168; in assay [6] it was -0.757. For the same compound, the z-score is 0.651 (inactive) in assay [7], -0.873 in assay [8], -0.723 in assay [9] and 0.437 (inactive) in assay [10].

With `NC(=O)[C@@H]1[C@H]2C(=O)O[C@H](c3ccccc3)[C@H](c3ccccc3)N2[C@H](c2ccc(O)cc2)[C@@]12C(=O)Nc1ccc(C#CC3=CCCCC3)cc12`, the z-score in [1] is -1.42; in [2], -0.0881; in assay [3], -5.06; in assay [4], -3.27; in assay [5], -4.17; in assay [6], -3.59. Besides, the z-score was -1.58 (inactive) in assay [7], -0.88 in assay [8], -1.94 in assay [9] and -0.274 (inactive) in assay [10].

Turning to `CC(C)[C@@H](C(=O)O)n1cc(C2(O)CCCCC2)nn1`, the z-score in assay [1] is 0.566; in assay [2], 1.51; in [3], -0.294; in assay [4] it was 0.248; in assay [5], 0.215; in [6], 0.727. The z-score in assay [7] was 0.639 (inactive); in assay [8] it was -0.302; in assay [9] it was -0.394; in assay [10], 0.194 (inactive).

On to `COC(=O)[C@@]1(Cc2ccc(F)cc2)[C@H]2c3cc(C(=O)N(C)C)n(Cc4ccc(C)o4)c3C[C@H]2CN1C(=O)c1ccccc1`, for which the z-score in assay [1] was 0.0895; in assay [2], -0.333; in [3], 0.625; in [4] it was -1.58; in assay [5], -2.03; in [6] it was 0.0211. Further, the z-score was -1.72 (inactive) in [7], -0.847 in [8], -0.209 in [9] and 0.501 (inactive) in assay [10].
